# Test results taken from PubChem BioAssay (Tox21).
# Results filed as inconclusive are left out. The source made the active and inactive calls. Calls follow the shape of the dose curve; as a rule, active = well fitted cell-killing curve with a large enough effect in the repeat runs; inconclusive = weak or mixed curves, or effect the other way; inactive = flat fitted curve, though single readings scatter.
# Experiment: cAMP Responsive Elements (CRE) small molecule agonists, cell-based qHTS assay: qHTS cell viability counter screen (AID 2060914);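 also: viability read after 3 h of compound exposure; nearly all actives have a fitted effect of over 50% in size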
# Settings: CRE-bla HEK293T viability, CellTiter-Glo luminescence, 5 h; series mostly up to 92.4 µM; activity change, negative = cytotoxicity: at the top concentration
# Description: National Center for Advancing Translational Sciences [NCATS]
# Division of Preclinical Innovation [DPI]
# U.S. Environmental Protection Agency [EPA]
# National Institutes of Environmental Health Sciences [NIEHS]
# National Toxicology Program [NTP]
# U.S. Food and Drug Administration [FDA]
# CREB (cyclic-AMP Responsive Element Binding Protein) is a cellular transcription factor. It binds to certain DNA sequences called cAMP Responsive Elements (CRE) and regulates the transcription of the genes. […] This cell line can be used to find agonists/antagonists of the cyclic AMP signaling pathway. The activation of the report gene under culture conditions can be detected by fluorescence intensity. This cell line has been used to screen the Tox21 10K compound library to identify agonists that induce oxidative stress. The cytotoxicity of the Tox21 compound library against the CRE-bla cell line was tested in parallel by measuring the cell viability using CellTiter-Glo assay (Promega, Madison, WI) in the same wells.
# Tox21 Assay Protocol Summary:
# CRE-bla Hek 293T cells were suspended in assay medium (DMEM containing 10% dialyzed FBS, 0.1 mM NEAA, 1 mM sodium pyruvate and 25 mM HEPES) and dispensed at 2,000 cells/5 uL /well into 1536-well black wall/clear bottom plates using a Multidrop Combi (ThermoFisher Scientific, Waltham, MA) dispenser. After the assay plates were incubated at 37 C/5% CO2 for 18 hrs, 23 nL of compounds dissolved in DMSO, positive controls or DMSO only was transferred to the assay plate by a pintool workstation (Kalypsys, San Diego, CA). After the plates were incubated at 37 C/5% CO2 for 3 hrs, 1 uL of LiveBLAzer B/G FRET substrate (Invitrogen, Carlsbad, CA) was added to each well using Bioraptr Flying Reagent Dispenser (FRD, Aurora Discovery, San Diego, CA). The plates were incubated at room temperature for 2 h, then fluorescence intensities were measured using an Envision plate reader (PerkinElmer, Shelton, CT) at Excitation 405nm, Emission 460nm and 530nm. The % activity was determined from the ratio of 460nm/530nm. For cell viability readout that measures cytotoxicity, 4 uL /well of CellTiter-Glo reagent was added into the assay plates using Bioraptr FRD. After 30 min incubation at room temperature, the luminescence intensity in the assay plates was measured using a ViewLux (PerkinElmer, Shelton, CT) plate reader.
# % is scaled to controls: 0 for no effect and ±100 for the full control effect.
Structure (SMILES),Potency,"activity change, negative = cytotoxicity"
[O-]/[N+](=N\O)c1ccccc1,inactive,–
CC/C=C\CCOC(=O)C(C)C,–,1.65% (inactive)
CC(=O)CCCCn1c(=O)c2c(ncn2C)n(C)c1=O,–,-0.183% [at 42.5 µM] (inactive)
CC(=O)c1nccs1,inactive,–
CC(CCc1ccccc1)NCC(O)c1ccc(O)c(C(N)=O)c1 (stereo not given),–,16.3% (inactive)
CCO[Si](OCC)(OCC)OCC,–,-7.07% (inactive)
O=C(O)c1cc(=O)c2c(OCC(O)COc3cccc4oc(C(=O)O)cc(=O)c34)cccc2o1,inactive,–
CCCCCCCCCCC=CC1CC(=O)OC1=O (stereo not given),inactive,–
Cc1cc(C)cc([N+](=O)[O-])c1,–,-0.081% (inactive)
CCCCCOc1ccc(C2SC(=O)NC2=O)cc1OCC (stereo not given),–,-11.4% [at 42.5 µM] (inactive)
CCCCCCCC(=O)N(C)C,–,-13.1% (inactive)
CC1(C)O[C@@H]2C[C@H]3[C@@H]4CCC5=CC(=O)C=C[C@]5(C)[C@@]4(F)[C@@H](O)C[C@]3(C)[C@]2(C(=O)CO)O1,inactive,–
COC(=O)CC(=O)OC,inactive,–
CC(=O)NC(=O)c1ccccc1O,–,-4.21% [at 42.5 µM] (inactive)
CC(N)CCCC(C)(C)O (stereo not given),–,-1.28% [at 42.5 µM] (inactive)
C=CC(=O)NC(C)(C)C,–,0.0617% (inactive)
CCCCC(C=O)CC (stereo not given),inactive,–
N#Cc1cc(NC(=O)C(=O)O)c(Cl)c(NC(=O)C(=O)O)c1,–,-0.873% [at 42.5 µM] (inactive)
COc1c2occc2cc2ccc(=O)oc12,inactive,–
CCC(=O)OCCOc1ccccc1,–,1.8% (inactive)

Structure (SMILES),Potency,"activity change, negative = cytotoxicity"
O=C(c1ccc(OCCN2CCCCC2)cc1)c1c(-c2ccc(O)cc2)sc2cc(O)ccc12,inactive,–
Cc1ccccc1C(=O)Nc1ccc(C(=O)N2CCCC(N(C)C)c3ccccc32)cc1 (stereo not given),–,13.3% [at 42.5 µM] (inactive)
N#Cc1cc2ccccc2c2ccccc12,–,1.72% (inactive)
C#C[C@]1(O)CC[C@H]2[C@@H]3CCc4cc(OC5CCCC5)ccc4[C@H]3CC[C@@]21C,–,-6.26% [at 42.5 µM] (inactive)
O=S1(=O)c2cccc3cccc(c23)N1CCCN1CCN(c2ccc(F)cc2)CC1,–,7.11% [at 42.5 µM] (inactive)
CS(=O)(=O)CCNCc1ccc(-c2ccc3ncnc(Nc4ccc(OCc5cccc(F)c5)c(Cl)c4)c3c2)o1,–,2.41% [at 42.5 µM] (inactive)
Cc1cccc(C(=O)O)c1O,–,-0.24% [at 42.5 µM] (inactive)
COc1ccc2cc1Oc1cc3c(cc1OC)CC[N+](C)(C)[C@H]3Cc1ccc(cc1)Oc1c(OC)c(OC)cc3c1[C@@H](C2)[N+](C)(C)CC3,–,-3.38% [at 42.5 µM] (inactive)
CC1=CCC2CC1C2(C)C (stereo not given),inactive,–
Oc1ccc(Oc2ccccc2)cc1,–,-17.3% (inactive)
CN(C)[C@@H]1C(=O)C(C(N)=O)=C(O)[C@@]2(O)C(=O)C3=C(O)c4c(O)cccc4C[C@H]3C[C@@H]12,–,9.34% [at 42.5 µM] (inactive)
Cc1nc2n(c(=O)c1CCN1CCC(c3noc4cc(F)ccc34)CC1)CCC[C@H]2O,–,4.41% [at 18.9 µM] (inactive)
COC(=O)[C@H]1[C@H]2C[C@@H]3c4[nH]c5cc(OC)ccc5c4CCN3C[C@H]2C[C@@H](OC(=O)/C=C/c2ccc(O)c(OC)c2)[C@@H]1OC,–,2.09% [at 42.5 µM] (inactive)
CCCCCCCCCCCCCCN(C)C,–,-15% [at 18.9 µM] (inactive)
CCCCCCCCCCCC[N+](C)(C)CCCS(=O)(=O)[O-],–,1.49% (inactive)
CC(CO)Oc1ccccc1 (stereo not given),–,-27.5% (inactive)
CCOC(=O)c1ccc(N)cc1,inactive,–
CN(C)CCCO[C@@H]1[C@H]2OC(C)(C)O[C@H]2O[C@@H]1C(O)CO (stereo not given in full),–,-0.0217% [at 42.5 µM] (inactive)
CCOc1ccc2c(c1)C(C)=CC(C)(C)N2,inactive,–
O=C(O)CCCCCCCCCCCC(=O)O,inactive,–
